Rows were chosen to be rich in hits. Some 7.9% of all compounds tested hit in one or more screens of this group.
PLAP act: activators of human placental alkaline phosphatase. P05187. AID 696. 96,000 compounds, 1.2% hits. activation fold at 20 µM. purified PLAP enzyme, luminescent substrate read-out; active compounds read high; in the data active = activation fold above about 2
M1 antag: antagonists of rat M1 muscarinic receptor. P08482. CHO-M1 cells, Fluo-4 calcium, ACh EC80 antagonist mode; active compounds read low. B-score at 10 µM. 64,000 compounds, 3.4% hits;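 active = calcium fluorescence response, raw or row-and-column corrected B-score, differing from the plate sample mean either way at a set confidence level, mostly lower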
Cav32 inh: blocks human Cav3.2 T-type calcium channel; O95180; Cav3.2-expressing cells, Fluo-4 calcium fluorescence FDSS; active compounds read low; B-score at 10 µM; 100,000 compounds, 4% hits;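 active = single-dose well whose peak fluorescence ratio is a statistical outlier from its plate by either plate-standardised score or position-corrected B-score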
M1 ag: activates the M1 muscarinic receptor. CHO-M1 cells, Fluo-4 calcium fluorescence, agonist mode; active compounds read high. B-score at 10 µM. 64,000 compounds, 3% hits;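 active = fluorescence rise, raw or as B-score row- and column-corrected plate score, outside the 99.7% band of its plate's samples, either direction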
HER2 expr 66K: lowers expression of human Her2 kinase | P04626 | SKBR-3 HER2 protein level, AlphaScreen, 18-24 h; active compounds read low | HER2 level % of control, % at 10 µM | 65,000 compounds, 0.69% hits | AID 645;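 active = HER2 level under 5% of the carrier-only control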;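 also: 100% = DMSO carrier and 0% = 500 nM PU-H71 HSP90 inhibitor; lower value means stronger loss of Her2 protein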
Target sequence (P04626 whole entry, looked up): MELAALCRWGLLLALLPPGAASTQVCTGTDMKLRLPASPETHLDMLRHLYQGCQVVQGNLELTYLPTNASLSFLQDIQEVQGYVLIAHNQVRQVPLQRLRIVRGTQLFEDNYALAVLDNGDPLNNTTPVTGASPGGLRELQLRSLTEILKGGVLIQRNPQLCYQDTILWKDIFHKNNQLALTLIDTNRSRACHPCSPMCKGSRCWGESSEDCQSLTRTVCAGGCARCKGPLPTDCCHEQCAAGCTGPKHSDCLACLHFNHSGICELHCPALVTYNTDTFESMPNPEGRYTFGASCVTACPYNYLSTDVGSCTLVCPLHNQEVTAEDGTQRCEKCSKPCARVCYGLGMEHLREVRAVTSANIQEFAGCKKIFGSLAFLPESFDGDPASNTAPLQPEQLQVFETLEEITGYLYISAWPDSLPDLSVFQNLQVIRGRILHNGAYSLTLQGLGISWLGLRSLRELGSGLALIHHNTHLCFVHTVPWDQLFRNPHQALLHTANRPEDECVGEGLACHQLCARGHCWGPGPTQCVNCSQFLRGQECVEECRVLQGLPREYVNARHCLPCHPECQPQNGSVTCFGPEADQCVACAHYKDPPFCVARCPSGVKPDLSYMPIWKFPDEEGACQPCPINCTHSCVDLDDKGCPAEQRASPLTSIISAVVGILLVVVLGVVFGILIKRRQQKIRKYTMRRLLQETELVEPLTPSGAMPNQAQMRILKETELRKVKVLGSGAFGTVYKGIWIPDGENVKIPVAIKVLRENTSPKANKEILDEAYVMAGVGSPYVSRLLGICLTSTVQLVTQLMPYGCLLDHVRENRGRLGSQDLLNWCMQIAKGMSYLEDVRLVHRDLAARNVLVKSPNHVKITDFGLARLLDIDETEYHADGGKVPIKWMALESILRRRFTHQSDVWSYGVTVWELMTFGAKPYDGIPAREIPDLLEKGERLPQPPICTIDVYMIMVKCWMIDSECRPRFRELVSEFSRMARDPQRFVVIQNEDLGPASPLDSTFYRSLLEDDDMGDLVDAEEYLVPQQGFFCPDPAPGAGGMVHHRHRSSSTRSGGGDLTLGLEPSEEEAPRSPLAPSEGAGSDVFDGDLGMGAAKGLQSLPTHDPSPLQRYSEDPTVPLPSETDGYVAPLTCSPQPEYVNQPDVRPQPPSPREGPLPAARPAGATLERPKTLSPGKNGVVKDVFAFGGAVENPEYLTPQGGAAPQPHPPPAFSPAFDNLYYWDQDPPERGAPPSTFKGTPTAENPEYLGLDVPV
M1 antag conf: confirmation of rat M1 muscarinic receptor antagonists. CHO-M1 cells, Fluo-4 calcium, ACh EC80 antagonism; active compounds read low. 1,700 compounds, 43% hits. shares compounds with M1 antag. calcium response (max-min fluorescence) at 10 µM;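 active = calcium response below the same-plate mean of wells given acetylcholine alone at its 80%-effect dose, minus 3 SD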;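 also: raw fluorescence intensity difference in arbitrary instrument units and not normalized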
mGluR4 antag: mGluR4 (human) activity, M1 antagonist secondary assay; CHO-mGluR4 calcium flux, Fluo-4 fluorescence, glutamate EC80; active compounds read low; shares compounds with M1 antag; AID 678; 1,700 compounds, 0.9% hits; fluorescence response (max-min) at 10 µM;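 active = fluorescence response below the plate's average for near-maximal glutamate wells, less 3 SD of those wells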;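 also: raw unnormalized fluorescence span taken in the window right after glutamate addition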
Numbers without * were called inactive; / = no result given.

SMILES | PLAP act | M1 antag | Cav32 inh | M1 ag | HER2 expr 66K | M1 antag conf | mGluR4 antag
COc1cc(CCCN2C(=S)NC[C@@H]2CC2CCCCC2)cc(OC)c1OC | / | / | -0.97 | / | / | / | /
COc1ccc(Oc2c(C)oc3c(CN(C)C)c(O)ccc3c2=O)cc1 | 1.1 | -7.5* | 0.62 | 0.43 | 109 | 371* | 182
O=C(CCn1nc(-c2ccc(Cl)cc2)ccc1=O)N1CCN(c2ccccn2)CC1 | 1.3 | -3* | / | 1.3 | 73 | 584 | 247
CS(=O)(=O)N(CC(=O)N1CCCCCC1)c1ccc(Br)cc1 | 1.3 | 0.024 | 0.69 | -0.11 | 122 | / | /
Cc1ccc(NC(=O)c2c(-c3c(F)cccc3Cl)noc2C)cc1F | 0.7 | -14* | -8.3* | 0.26 | 109 | 638 | 251
CCn1nnnc1NCc1ccc(N2CCCC2)cc1 | 0.8 | -17* | / | -1.2 | 83 | 503* | 215
Cc1ccc(-c2c3c(=O)n(C)c(=O)n(C)c3cn2Cc2ccccc2)cc1 | 1.9 | / | / | / | / | / | /
CC(C)CC(=O)N1CCN(C(=O)c2cccc(F)c2)CC1 | 0.9 | -2.2* | 0.22 | 0.83 | 119 | 622 | 246
O=C(NCC1c2ccccc2CCN1C(=O)CN1C(=O)c2ccccc2C1=O)C1CCCCC1 (centres undefined) | 1 | / | 1 | / | / | / | /
CC(=O)c1cccc(S(=O)(=O)N(CCCO)Cc2cc3ccc(C)cc3[nH]c2=O)c1 | 1.2 | 0.22 | -3.8 | -0.51 | 104 | / | /
CCOC(=O)c1cc2c(=O)n3cccc(C)c3nc2n(C)c1=N | 1.3 | 0.71 | / | 0.0097 | 79 | / | /
OCC1CCCN(Cc2ccc(-c3ccccc3)cc2)C1 (centres undefined) | 1.3 | -2.9* | 1.6 | -0.29 | 116 | 392* | 263
Cc1cc(C(F)(F)F)c2c(N)c(C(=O)Nc3cc(C)on3)sc2n1 | 1 | -0.0038 | 1.2 | 3.5 | 104 | / | /
Cc1ccc2c(c1)NC(=O)C(CC(=O)NCCCN1CCCCC1C)O2 (centres undefined) | 1.2 | -0.09 | -1 | 1.6 | 99 | / | /
CC(C)c1ccc(S(=O)(=O)N2CCN(C(=O)c3cccc(F)c3)CC2)cc1 | 1.2 | 0.32 | -0.98 | -1.3 | 96 | / | /
Oc1ccc(Nc2nc(NCC3CCCO3)c3ccccc3n2)cc1 (centres undefined) | 0.9 | -5.7* | -0.65 | 0.6 | 68 | 483* | 237
O=S(=O)(Nc1ccc2c(c1)OCCO2)c1cccc2nsnc12 | 0.9 | -2.7* | / | 1.1 | 77 | 362* | 225
COc1ccc2c(c1)C(=NN)c1cc(OC)ccc1-2 | 1 | / | 0.33 | / | / | / | /
O=C(CN(Cc1ccco1)C(=O)CNS(=O)(=O)c1ccc(Cl)cc1)NCc1ccc(F)cc1 | / | -0.4 | -3.2 | 0.64 | 85 | / | /
O=C(CCC(=O)OCCCC(F)(F)C(F)(F)F)NC1CCCCC1 | 0.9 | -8.2* | 0.21 | 0.59 | 86 | 636 | 233
Cc1cnc(NC(=O)Cc2c[nH]c3ccccc23)s1 | 1 | / | -1.1 | / | / | / | /
Cn1c(=O)c2c(nc(CN3CCC(C(N)=O)CC3)n2Cc2c(Cl)cccc2Cl)n(C)c1=O | 1.7 | -4.1* | 1.4 | 0.54 | 86 | 547 | 246
CC[C@@]1(O)C(=O)OCc2c1cc1n(c2=O)Cc2cc3c(N)cccc3nc2-1 | / | / | 0.81 | / | / | / | /
CN(C)c1ccc(C2C3C(=O)N(c4ccc(C(=O)O)cc4)C(=O)C3ON2c2ccccc2)cc1 (centres undefined) | 1.1 | -2.5* | -0.0016 | -0.44 | 107 | 15* | 215
CCC(C)N(C)Cc1cccc(C2(O)CCN(S(=O)(=O)c3ccc(F)cc3)CC2)c1 (centres undefined) | 1.3 | -2.1* | 1.8 | 1.2 | 129 | 468* | 229
SMILES | PLAP act | M1 antag | Cav32 inh | M1 ag | HER2 expr 66K | M1 antag conf | mGluR4 antag
Cc1cccc(NC(=S)NC(=O)/C=C/c2ccco2)n1 | 1.5 | / | 1.6 | / | / | / | /
COC(=O)c1ccccc1NC(=O)C1CCN(C(=O)c2ccc(OC)cc2)CC1 | 1.3 | / | 0.039 | / | / | / | /
CCOC(=O)c1cc(NC(=O)c2c(C)noc2C)cc(C(=O)OCC)c1 | 1 | -0.16 | -0.13 | -0.2 | 105 | / | /
O=C(Nc1ccccc1)N1CCN(c2cccc(C(F)(F)F)c2)CC1 | 0.7 | / | -3.9 | / | / | / | /
COC(=O)c1nn(-c2ccccc2)ccc1=O | 1 | / | 0.035 | / | / | / | /
Cn1c(=O)c2c(nc(SCCN3CCCCC3)n2Cc2ccccc2)n(C)c1=O | 1.8 | -4.7* | 1 | -1.1 | 88 | 246* | 247
CSc1ccc(S(=O)(=O)NCc2ccc(Cl)cc2Cl)cc1 | 0.8 | / | -0.16 | / | / | / | /
CCC(=O)Nc1nc2n(n1)C(c1ccc(OC)cc1)C=C(c1ccccc1)N2 (centres undefined) | 1.3 | / | -2.1 | / | / | / | /
COc1ccc2[nH]c3c(c2c1)CN(C)CC3 | 1.1 | -1.9* | 1.1 | 0.76 | 65 | 448 | 193
Cc1ccc(C)c(N2CCN(S(=O)(=O)c3ccc4c(c3)OCCO4)CC2)c1 | 1.1 | -1* | -1.8 | -0.13 | 101 | 641 | 235
CCN(CC)CCN(Cc1cc2cc(C)ccc2[nH]c1=O)C(=O)Nc1ccccc1OC | 1.5 | / | 0.15 | / | 81 | / | /
Cc1cccc(NC(=O)Nc2ccc(C#N)cc2)n1 | 1 | -0.096 | 0.61 | 0.52 | 50 | / | /
COC(=O)C1=C(C)N(Cc2ccco2)C(=O)N[C@@H]1c1ccco1 | / | / | -1.2 | / | / | / | /
N=c1c2c(n(Cc3ccc(Cl)c(Cl)c3)c3c1CCC3)CCCC2 | 1 | -2.4* | -0.27 | -0.35 | 56 | 433* | 236
CC(C)Cn1cc(C(=O)NCC2CCCO2)c2c3ccccc3n(C)c2c1=O (centres undefined) | 1.5 | -5.9* | 0.13 | 1.6 | 94 | 577 | 212
Cc1ccc(Cn2c(SCCN3CCCCC3)nc3c2c(=O)n(C)c(=O)n3C)cc1 | 1.6 | -3.9* | 0.71 | -2 | 95 | 267* | 247
O=C(CSc1nnc2c(Cl)cc(C(F)(F)F)cn12)Nc1ccc2c(c1)OCO2 | 0.9 | -1.2 | 0.048 | -0.48 | 204 | / | /
CCN(CC(=O)NC1CCCCC1)S(=O)(=O)c1ccc(Cl)cc1 | 0.9 | -3.2* | / | -0.44 | 67 | 680 | 228
CCC(C)(C)n1nnnc1C(c1cc2cc(OC)ccc2[nH]c1=O)N1CCc2ccccc21 (centres undefined) | 1.6 | -16* | -1.4 | 0.23 | 63 | 486 | 198
COc1ccc(N2CC(C(=O)O)CC2=O)cc1 (centres undefined) | / | / | 0.034 | / | / | / | /
O=S(=O)(c1ccc(OCC(O)CN2CCc3ccccc3C2)cc1)N1CCOCC1 (centres undefined) | 1.3 | -3.7* | 0.44 | 0.62 | 81 | 422* | 252
CCn1c(CSc2ncccn2)nnc1SCC(=O)N1CCc2ccccc21 | 0.9 | -5.4* | / | -0.95 | 83 | 474 | 225
CCOC(=O)c1ccc(Nc2c(CC)c(C)nc3ncnn23)cc1 | / | -0.31 | 1 | 0.57 | 103 | / | /
O=C(CN(CCc1ccccc1)C(=O)CNS(=O)(=O)c1ccc(F)cc1)NCC1CCCO1 (centres undefined) | 1.6 | -2.3* | -0.23 | 0.074 | 103 | 642 | 238
Cc1nc2sc(C(c3ccco3)N3CCC(C)CC3)c(O)n2n1 (centres undefined) | / | -0.0084 | 0.35 | 0.42 | 87 | / | /

Screens deposited in PubChem BioAssay by several laboratories.
